High-throughput results: PubChem BioAssay, several laboratories
In the library only some 27% were active in any assay of this set; here they are far more common.
CYP2C19 inh = inhibitors of human CYP2C19. P33261. CYP2C19 Supersomes, luciferin-H EGE luminescence, 30 min. inhibition, % at 5 µM. hit rate 21% among 96,000. AID 778;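 active = CYP2C19 inhibition above a set limit at 5 µM in the primary screen, cut at about 50% in these data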;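 note: plate controls were negative control wells for no effect and 2.5 mM tranylcypromine positive control for full effect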
Target sequence (P33261 whole entry, looked up): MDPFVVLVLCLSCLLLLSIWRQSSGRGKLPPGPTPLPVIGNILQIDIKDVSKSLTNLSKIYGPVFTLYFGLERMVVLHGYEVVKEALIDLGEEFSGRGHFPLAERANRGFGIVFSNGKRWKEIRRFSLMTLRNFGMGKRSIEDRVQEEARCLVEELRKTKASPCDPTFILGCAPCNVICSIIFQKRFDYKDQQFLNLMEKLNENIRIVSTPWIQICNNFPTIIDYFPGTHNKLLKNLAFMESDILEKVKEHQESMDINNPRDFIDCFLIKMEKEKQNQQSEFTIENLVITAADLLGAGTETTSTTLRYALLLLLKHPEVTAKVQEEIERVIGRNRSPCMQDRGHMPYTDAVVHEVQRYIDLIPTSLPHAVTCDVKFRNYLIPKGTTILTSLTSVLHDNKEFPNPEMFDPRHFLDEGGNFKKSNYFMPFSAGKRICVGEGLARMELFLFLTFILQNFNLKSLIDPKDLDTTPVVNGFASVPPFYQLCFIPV
CYP2C9 act = activators of human CYP2C9; P11712; recombinant CYP2C9, luciferin-H conversion, luminescence; stronger effect = higher value; factor 1 = untreated enzyme, 0 = blocked; AID 1024; hit rate 1.4% among 96,000; activation factor at 5 µM;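 active = activation factor of 2 or more for CYP2C9 at a 5 µM dose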;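 note: 0 = sulfaphenazole-blocked wells and 1 = vehicle-only wells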
CYP2C9 inhib = inhibitors of human CYP2C9 | P11712 | AID 777 | CYP2C9 Supersomes, luciferin-H conversion, luminescence | inhibition, % at 5 µM | hit rate 20% among 96,000;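 active = blocking of liver enzyme CYP2C9 beyond about 50% at 5 µM, limit read from the data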
sEH inhibitor = soluble epoxide hydrolase (human) inhibition; P34913; recombinant human sEH enzymatic activity assay; inhibition, % at 2 µM; hit rate 0.34% among 91,000; AID 707; in the data active = inhibition above about 80%
CYP2C19 act = activators of human cytochrome P450 2C19; P33261; recombinant CYP2C19, luciferin-H EGE luminescence; stronger effect = higher value; 0 = fully inhibited enzyme, 1 = untreated enzyme; activation factor at 5 µM; 96,000 tested, under 10 active; AID 1025;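 active = activation factor of at least 2 at 5 µM in the primary screen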;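 note: 0 = wells with 2.5 mM tranylcypromine and 1 = vehicle-only wells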
sEH activator = activators of human soluble epoxide hydrolase; hit rate 0.04% among 91,000; activation, % at 2 µM; P34913; purified human sEH enzymatic activity, activator screen; in the data active = activation above about 37%
* marks the source's active call; other numbers are inactive results; . = no result shown.

SMILES	CYP2C19 inh	CYP2C9 act	CYP2C9 inhib	sEH inhibitor	CYP2C19 act	sEH activator
CCS(=O)(=O)n1nc(-c2ccc(C)cc2)nc1N	31.9	0.9	12.4	-14.6	0.7	17.7
O=C(NCc1ccco1)Nc1ccc(Br)cc1Cl	47.1	0.5	52.9*	19.5	0.5	-19.9
NS(=O)(=O)c1cccn1-c1ncc(C(F)(F)F)cc1Cl	-4.1	1	-2.5	5.3	1	-5.8
N#CC1=C(C2CC2)CC(c2ccccc2)C(C#N)=C1N (centres undefined)	56.8*	0.9	7.4	-12.7	0.4	10.0
Nc1cnn(C2CCCO2)c(=O)n1 (centres undefined)	.	.	.	9.1	.	-7.7
CCCN(Cc1cc2cc(C)ccc2[nH]c1=O)C(=O)c1cccc(OC)c1	64.0*	0.4	58.0*	1.8	0.4	-2.7
Cc1nc2ccccc2n1CC(=O)OCC(=O)NCCc1ccccc1	-16.6	1.2	-15.1	4.1	1.2	-9.4
Cn1nc(-c2ccc(Cl)cc2)c2cc(C(=O)NCCN3CCOCC3)sc21	48.7	0.3	70.5*	.	0.5	.
CCOC(=O)/C(C#N)=c1/s/c(=C2\C=Cc3ccccc3N2CC)c(=O)n1CC	57.5*	0.6	41.7	7.0	0.4	-3.1
C/C(CC(=O)Nc1ccc(Cl)c(Cl)c1)=N\NC(N)=S	71.9*	0.7	29.4	14.3	0.3	-15.3
Cc1cc(C)n2nc(SCC(=O)c3ccc[nH]3)nc2n1	30.5	0.5	54.6*	3.7	0.7	-3.5
COc1nc(C)ccc1-c1noc(-c2ccccn2)n1	30.2	0.7	27.7	-7.9	0.7	12.6
O=C(NC1=NCCS1)C1Cc2ccccc2CN1C(=O)c1ccccc1 (centres undefined)	78.9*	0.6	41.6	-1.7	0.2	3.2
COc1ccccc1-c1cc(C(=O)N/N=C/c2cccs2)c2ccccc2n1	80.0*	0	96.4*	12.2	0.2	-10.9
COc1ccc(CNC(=O)C(c2ccco2)N(Cc2cccs2)C(=O)Cc2cccs2)cc1 (centres undefined)	7.6	1.1	-5.8	-6.3	0.9	5.7
COc1ccc(NC(=O)c2cc(OC)c(OC)c(OC)c2)cn1	56.0*	0.6	41.6	-1.0	0.4	0.7
O=C(c1cccs1)N1CCCc2ccccc21	63.6*	0.6	37.1	4.2	0.4	-4.3
O=C(Nc1ccc(Cl)cc1)N1CC=CCC1	23.3	0.9	7.3	.	0.8	.
CC(=O)N(NC(=O)c1ccccc1Cl)C1CC(=O)N(c2ccc(C)cc2)C1=O (centres undefined)	18.4	0.8	16.2	-0.3	0.8	2.1
O=C1c2ccccc2C(=O)N1CSc1nnc2c3ccccc3n(CCc3ccccc3)c2n1	31.1	0.6	40.1	14.5	0.7	-12.6
CCCC(=O)Nc1ccc(NC(=O)c2ccccc2OC)cn1	51.2*	3.2*	-219.7	.	0.5	.
O=C1C2CCCN2C(c2ccccc2F)N1c1ccc(F)cc1 (centres undefined)	23.1	0.8	16.3	.	0.8	.
O=S(=O)(c1ccccc1F)N1CCN(Cc2nc3ccccc3[nH]2)CC1	55.0*	1.8	-81.0	-11.7	0.4	9.5
O=C(c1ccco1)N1CCN(C(=O)c2cc(-c3ccccc3)nc3ccccc23)CC1	-7.9	0.9	14.0	0.5	1.1	1.2
Cc1cc(=O)oc2cc(OCC(=O)OCc3nnc(-c4ccccc4)o3)ccc12	5.0	1.5	-45.8	.	0.9	.
SMILES	CYP2C19 inh	CYP2C9 act	CYP2C9 inhib	sEH inhibitor	CYP2C19 act	sEH activator
Cn1c(=O)c2c(nc(SCC(=O)N(C3CCCCC3)C3CCCCC3)n2C)n(C)c1=O	.	.	.	12.3	.	-11.9
O=c1c2c3nc4ccccc4nc3n(/N=C/c3cccs3)c2ncn1-c1ccccc1	-4.3	0.9	6.1	.	1	.
Cc1ccc(-n2ncc(C#N)c2/N=C/N2CCCCCC2)cc1	96.6*	0.1	90.7*	.	0	.
CCn1cc(C(=O)N2CCOCC2)c(=O)c2cc(S(=O)(=O)N(C)C)ccc21	-0.6	1	-1.9	.	1	.
CCCn1c(SCC(=O)NC)nnc1C(C)C	-1.5	1.2	-20.4	-3.3	1	0.9
CC(C)NC(=O)N1CCOCCOCCN(C(=O)NC(C)C)CCOCCOCC1	-4.4	0.9	9.4	.	1	.
CSc1nc(SCC(=O)NC(c2ccccc2)c2ccccc2)c2c3c(sc2n1)CN(C)CC3	44.3	0.4	57.4*	-12.8	0.6	14.2
CCC(C)NC(=O)CC(NS(=O)(=O)c1ccc(Cl)cc1)c1ccco1 (centres undefined)	75.0*	0.8	20.1	4.3	0.3	-4.2
